In the library only some 1.2% were active in any assay of this set; here they are far more common.
TLR4-MyD88 BLA: TLR4-MyD88 interaction inhibition in cells | hit rate 0.18% among 200,000 | AID 861 | HeLa CL3-4 TLR4/MyD88 BLA complementation, FRET ratio | O00206+Q99836 | inhibition, % at 8.4 µM; in the data active = inhibition above about 25%
TLR9-MyD88 inh: TLR9-MyD88 interaction inhibition. CHO BLA complementation TLR9-MyD88, CCF4 FRET ratio. inhibition, % at 4.98 µM. hit rate 0.21% among 340,000. AID 504734. Q9NR96+Q99836;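 active = inhibition above the mean over all tested compounds plus 3 SD, cut at about 21% in these data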
NPR1 activator: GC-A (human) enzyme activation; hit rate 0.14% among 370,000; HEK293 GC-A cells, cGMP TR-FRET, EC30 ANP; 0% at EC30 ANP, 100% saturating ANP; P16066; AID 1671463; activation, % at 10 µM; in the data active = activation above about 40%
NOD2 RIPK2 PPI: blocks binding of human NOD2 to RIPK2. O43353. CHO BLA complementation NOD2-RIPK2, CCF4 ratio. inhibition, % at 4.98 µM. hit rate 0.38% among 360,000. AID 624267; in the data active = inhibition above about 21%
Target sequence (O43353 whole entry, looked up): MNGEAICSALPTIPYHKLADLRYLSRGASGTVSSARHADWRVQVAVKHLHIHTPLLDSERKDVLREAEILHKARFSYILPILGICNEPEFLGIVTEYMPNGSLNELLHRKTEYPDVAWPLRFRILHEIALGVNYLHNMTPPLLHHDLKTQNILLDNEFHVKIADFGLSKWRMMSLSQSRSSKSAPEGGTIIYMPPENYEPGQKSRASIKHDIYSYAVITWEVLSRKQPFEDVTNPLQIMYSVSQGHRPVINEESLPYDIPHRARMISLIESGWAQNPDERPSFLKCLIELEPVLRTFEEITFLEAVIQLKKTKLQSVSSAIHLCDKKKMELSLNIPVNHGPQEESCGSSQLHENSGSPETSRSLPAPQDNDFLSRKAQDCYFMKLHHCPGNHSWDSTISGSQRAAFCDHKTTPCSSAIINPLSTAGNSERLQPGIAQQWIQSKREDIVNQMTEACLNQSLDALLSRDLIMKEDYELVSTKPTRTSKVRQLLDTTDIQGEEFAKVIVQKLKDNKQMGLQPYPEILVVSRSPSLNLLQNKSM
NPR2 activator: GC-B (human) receptor activation; HEK293-GC-B cells, CNP EC30, cGMP TR-FRET; 0% at EC30 CNP, 100% saturating CNP; activation, % at 10 µM; hit rate 0.11% among 370,000; AID 1920062;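 active = activation at 10 µM reaching about 35% in either raw or pattern-adjusted values, limit read from the data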
Neddylation inh: inhibitors of human cullin neddylation; AID 651699; hit rate 0.58% among 360,000; P61081+Q13564; TR-FRET cullin neddylation, biochemical; inhibition, % at 25 µM; in the data active = inhibition above about 36%
Neddyl inh conf: cullin neddylation inhibition, confirmation; calls only at 25 µM; shares compounds with Neddylation inh; TR-FRET cullin neddylation biochemical assay; AID 652217; hit rate 13% among 1,800; in the data active = inhibition above about 40%;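 note: neddylation substrate is the cullin 1 ring ligase complex with SKP2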
A number is an active result; . = inactive; / = not tested or not shown; + = active, no number; ! = a repeat was not active.

SMILES	TLR4-MyD88 BLA	TLR9-MyD88 inh	NPR1 activator	NOD2 RIPK2 PPI	NPR2 activator	Neddylation inh	Neddyl inh conf
CCCC/C=C1/[C@H](c2ccccc2)N(C)C2=N[C@@H](c3ccccc3)CC(=O)N21	/	/	.	/	.	/	/
COCCn1c(C)cc(/C=C(\C#N)C(=O)OC(C)C(=O)Nc2ccc(NC(C)=O)cc2)c1C (configuration not stated)	/	.	.	.	.	52	.
CC(C)CN1C(=O)c2ccc(NC(=O)c3ccco3)cc2C1=O	.	.	.	.	.	.	/
CCCc1cc(C(=O)Nc2ccc(C(=O)c3ccc(C)cc3)cc2)n(C)n1	/	.	.	.	.	.	/
CCCCN(C)C(=O)C(Cc1ccccc1)NS(=O)(=O)c1ccc2c(c1)c(=O)n(C)c(=O)n2C (configuration not stated)	.	.	.	.	47	.	/
COc1cc(-c2cc3nc(C)c(C)c(=O)n3[nH]2)cc(OC)c1OC	.	.	.	.	.	42	.
COC(=O)[C@]12C[C@H](CC(=O)N3CCSCC3)C(=O)N(Cc3ccccc3)C1=C[C@H](C1CCCC1)O[C@@H]2C	/	/	.	/	.	/	/
Nc1ccc(-c2nc3ccc(C(=O)O)cc3s2)cc1	.	.	.	.	.	.	/
CCCN(CCC)CCCNC(=O)c1cc2c(-c3ccc(OC)c(OC)c3)nn(C)c2s1	/	.	.	.	.	41	.
O=C(NN1C(=O)c2ccc3c4c(ccc(c24)C1=O)CC3)c1ccc(Br)cc1	.	.	.	.	.	45	.
CCOc1c(C)cc(-c2ncccc2O)cc1C	.	.	.	.	.	45!	.
C=CCn1c(C)cc(C(=O)CN2NS(=O)(=O)c3ccccc3C2=O)c1C	.	.	.	.	.	.	/
C(=C\c1ccccc1)/CSc1nnc(Cc2cccs2)n1-c1ccccc1	/	/	.	/	.	/	/
CC1CCN(C(=O)Nc2ccc3nsnc3c2)CC1	.	.	.	.	.	45	+
O=C(N/N=C/c1ccc(O)c(Br)c1)c1cc2c(ccc3ccccc32)o1	/	.	.	.	.	/	/
COc1ccc(CCNC(=O)c2cc3c(=O)n4cccc(C)c4nc3n(CC3CCCO3)c2=N)cc1 (configuration not stated)	/	.	.	.	.	44	.
COc1ccc2[nH]c(C(=O)O)c(NS(=O)(=O)c3ccc(C)c(C)c3)c2c1	/	.	.	.	.	40	.
COc1ccc(-c2cc3ccc(OCc4nn[nH]n4)cc3oc2=O)cc1OC	.	.	.	.	.	58	+
CN1CCc2c(sc3nc(SCC(=O)N4CCOCC4)nc(N)c23)C1	.	.	.	.	.	42	.
CCOc1ccc(-n2c(SCC(N)=O)nc3c([nH]c4ccccc43)c2=O)cc1	.	.	.	.	.	.	/
CCN1C(=O)c2cccc3c(S(=O)(=O)Nc4ncccc4C)ccc1c23	.	.	.	.	.	51.4	/
S=C(Nc1ccc2nsnc2c1)N1CCCCCC1	.	.	.	.	.	40	.
CCOC(=O)CC[C@H]1CC[C@]2(CCCN(C(=O)C(C)(C)C)C2)O1	/	/	.	/	.	/	/
CCO[C@H]1c2c(ccc3ccc(=O)oc23)OC(C)(C)[C@H]1O	/	.	.	.	.	35	.
COc1cc(NC(=O)CSc2nc3ccccc3n2-c2ccccc2)c(C)cc1[N+](=O)[O-]	.	.	.	.	.	43	.
SMILES	TLR4-MyD88 BLA	TLR9-MyD88 inh	NPR1 activator	NOD2 RIPK2 PPI	NPR2 activator	Neddylation inh	Neddyl inh conf
Nc1ncnc2c1CN(Cc1ccccc1)CC2	/	.	.	.	.	.	/
CCN1CCN(c2ccc(N3CCN(C(=O)c4ccc(Br)o4)CC3)nn2)CC1	/	.	.	.	.	48	/
O=C(Nc1nc2c(F)cc(F)cc2s1)C1CCN(C(=O)c2ccc(F)cc2)CC1	/	.	68	.	.	.	/
CCc1nccn1CC(=O)c1ccc(O)c(O)c1	/	/	.	/	.	/	/
CCCCN(C)c1nc(C)nc2c1nnn2Cc1ccccc1	/	/	.	/	.	/	/
Cn1c(N)c(S(=O)(=O)N2CCN(c3cccc(Cl)c3)CC2)c(=O)n(C)c1=O	/	.	.	.	.	.	/
CCNC(=O)/C(C#N)=C/c1c(N2CCCCCC2)nc2ccccn2c1=O	/	.	.	.	.	/	/
O=C(NCc1ccccc1)C(c1ccc(C(F)(F)F)cc1)n1c(=O)c(-c2ccccc2)nc2ccccc21 (configuration not stated)	/	/	.	.	.	.	/
CCN(CC)c1ccc2cc(C(N)=O)c(=O)oc2c1	.	.	.	.	.	48.1	/
Cc1ccc(S(=O)(=O)N2CCCC(C(=O)Nc3c(C)n(C)n(-c4ccccc4)c3=O)C2)cc1C (configuration not stated)	/	/	.	/	.	/	/
COC(=O)[C@]12CCCCC=C1N(CCC1=CCCCC1)C(=O)[C@H](CC(=O)N1CCC(c3ccccc3)CC1)C2	/	/	.	.	.	.	/
C[n+]1cccc2cccc([O-])c21	/	.	.	.	.	54.7	/
CCOC(=O)[C@]12CCCC=C1N(Cc1ccc3c(c1)OCO3)C(=O)[C@H](CC(=O)N1CCOCC1)C2	/	/	.	.	.	.	/
C[C@H]1[C@@H](NC(=O)/C=C/c2ccccc2)CC[C@@]23CCCN2C(=O)CCC[C@@H]13	/	/	.	/	.	/	/
O=[N+]([O-])c1cc(Br)ccc1C[n+]1ccccc1	/	.	.	.	.	.	/
COc1ccc(NC(=O)NNC(=O)c2ccc3ccccc3c2O)cc1OC	/	.	.	.	.	35	.
Cc1nc2ccc(-c3nc4ccccc4[nH]3)cc2[nH]1	.	.	.	.	.	47	.
C=CCn1c(=N)c(S(=O)(=O)c2ccc(C)c(C)c2)cc2c(=O)n3ccccc3nc21	/	.	.	.	.	47	.
O=C(CN1c2cccc3cccc(c23)S1(=O)=O)N1CCCCC1	/	.	.	.	.	42	+
Cc1cc(F)ccc1NC(=O)c1ccc(NS(=O)(=O)c2cc(C(C)(C)C)ccc2C)cc1	.	.	.	.	.	.	/
CCn1cc(/C=C(\NC(=O)c2ccc(OC)cc2)C(=O)N2CCN(C)CC2)c2ccccc21	/	.	.	.	.	.	/
c1ccc(-c2cc(N3CCOCC3)nc3ccccc23)cc1	.	.	.	.	.	46	.
O=C(COc1ccc2c3c(c(=O)oc2c1)CCCC3)NCCN1CCOCC1	/	.	/	.	/	52	.
Cc1n[nH]c(=S)n1/N=C/c1ccccc1	.	.	.	.	.	.	/
CCCCCN1CCCCC(NC(=O)c2cccc(F)c2)C1=O (configuration not stated)	/	/	.	/	.	/	/
